Several values for one entry are separate records, joined by “and”; a condition that tells them apart may be missing. Identical values can stand only once. Activity calls are given as the source filed them. How the source made its calls: active means hit-call score of the fitted dose curve at least 0.9, where 1 is the maximum; inactive means score below 0.9.

Read-out in this assay: Collagen III, COL3A1 (gene 1281)
Put plainly: BSK_MyoF_CollagenIII: BioMAP Diversity Plus: MyoF Assay for Collagen III Biomarker Activity (AID 2284239). Conditions: primary human lung fibroblasts. On the procedure: BSK_MyoF is a cell-based, multiplexed-readout assay that uses lung fibroblasts, […], with measurements taken at 24 hours after chemical dosing in a microplate: 96-well plate.BSK_MyoF_CollagenIII is an assay component measured in the BSK_MyoF assay. It measures Collagen III antibody related to regulation of gene expression using ELISA technology.Data from the assay component BSK_MyoF_CollagenIII was analyzed at the endpoint, BSK_MyoF_CollagenIII, in the positive analysis fitting direction relative to DMSO as the negative control and baseline of activity. Using a type of binding reporter, gain or loss-of-signal activity can be used to understand protein changes. To generalize the intended target to other relatable targets, this assay endpoint is annotated to the 'cell adhesion molecules' intended target family, where the subfamily is 'collagen'.
The levels of cell surface (or secreted, indicated by the prefix "s") biomarker endpoints were measured by ELISA. Overt cytotoxicity to cells in confluent adherent cultures (all systems other than the BT system) was assessed by measuring total protein levels using sulforhodamine B (SRB) staining in parallel cultures at the time of biomarker measurements, indicated as SRB endpoints. For proliferation assays for adherent cell types, individual cell types are cultured at sub-confluence and relative cell numbers quantified by SRB staining at time points optimized for each system (48 h: 3C and CASM3C systems; 72 h: BT and HDF3CGF systems; 96 h: SAg system). SRB was performed by staining cells with 0.1% SRB after fixation with 10% TCA and reading wells at 560 nm.Viability and proliferation of PBMC (T cells) was quantified by Alamar Blue reduction for the SAg and BT systems. For PBMC viability (referred to as PBMC Cytotoxicity within the assay endpoint names), cells were plated (75,000/well in a 96-well plate) and then chemical samples added for 1 h before addition of activators, SEB and TSST-1 (20 ng/mL final concentration each). Cells were incubated for 90 h. Then, Alamar Blue (20 uL/well) (Invitrogen, Cat DAL1100) was added for 6 h, and the plates were read with a fluorescence microplate reader at 546/580 nm (excitation/emission). For PBMC proliferation, cells were plated and activated as above but incubated for only 16 h prior to addition of Alamar Blue. Plates were read after 6 h.
Take `O=C(NO)c1ccccc1`: the result was inactive.

On to `C[C@]12CC[C@@H]3c4ccc(O)cc4CC[C@H]3[C@@H]1C[C@@H](O)[C@@H]2O`, for which the outcome was inactive.

For the compound `CCOC(=O)CN[C@@H](C(=O)N1CC[C@H]1C(=O)NCc1ccc(/C(N)=N/O)cc1)C1CCCCC1`, the outcome was inactive.

Regarding `CN(Cc1cnc2nc(N)nc(N)c2n1)c1ccc(C(=O)N[C@@H](CCC(=O)O)C(=O)O)cc1`, the result was inactive.

In the case of `C=CC(C)(CCC=C(C)C)OC(C)=O` (configuration not stated), the outcome was inactive.

As to `O=P(O)(O)CCC(F)(F)C(F)(F)C(F)(F)C(F)(F)C(F)(F)C(F)(F)C(F)(F)C(F)(F)F`, the outcome was inactive.

Consider `Cc1cccc2c1ccc1ccccc12`, for which the outcome was inactive.

`O=C(O)CCC(F)(F)C(F)(F)C(F)(F)C(F)(F)C(F)(F)C(F)(F)F`: the result was inactive.

The term AC50 denotes the concentration at which the activity in the assay is half-maximal. In the case of `CN(C)c1ccc(C(=C2C=CC(=[N+](C)C)C=C2)c2ccccc2)cc1`, the AC50 was 0.164 µM (active).

On to `NC(=NCCCCCCN=C(N)/N=C(\N)Nc1ccc(Cl)cc1)/N=C(\N)Nc1ccc(Cl)cc1`, for which the AC50 was 2.24 µM (active).

For `O=C(NCc1ncc(C(F)(F)F)cc1Cl)c1c(Cl)cccc1Cl`, the outcome was inactive.

As to `C=COC(=O)C(C)(C)CCCCCC`, the AC50 was 31.9 µM (active).

Take `COc1cccc(O)c1`: the result was inactive.

`Cc1ccc(C(=O)c2ccccc2)cc1`: the outcome was inactive.

On to `O=S(=O)(O)C(F)(F)C(F)(F)C(F)(F)C(F)(F)C(F)(F)C(F)(F)C(F)(F)C(F)(F)C(F)(F)C(F)(F)F`, for which the outcome was inactive.

On to `CCCCCc1ccc(O)cc1`, for which the AC50 was 16.1 µM (active).

With `COCN(COC)c1nc(N(COC)COC)nc(N(COC)COC)n1`, the result was inactive.

On to `Oc1cc2ccccc2cc1O`, for which the result was inactive.

For `C=CC(=C)CC/C=C(\C)CCC=C(C)C`, the result was inactive.

Consider `CC(C)(C)c1ccc(O)c(O)c1`, for which the AC50 is 29.2 µM (active).

As for `CCCCC(CC)C(=O)OCCOCCOCCOCCOC(=O)C(CC)CCCC` (configuration not stated), the outcome was inactive.

`CC1=NN(c2ccccc2)C(=O)C1`: the AC50 is 3.97 µM (active).

In the case of `O=P(O)(O)CCC(F)(F)C(F)(F)C(F)(F)C(F)(F)C(F)(F)C(F)(F)F`, the result was inactive.

In the case of `O=C1c2ccc(O)c(O)c2C(=O)c2c(O)ccc(O)c21`, the result was inactive.

Consider `COC1=CC(=O)C[C@@H](C)[C@]12Oc1c(Cl)c(OC)cc(OC)c1C2=O`, for which the AC50 was 3.97 µM (active).

Turning to `COc1cc(OC)nc(NC(=O)NS(=O)(=O)Nc2ccccc2C(=O)N(C)C)n1`, the outcome was inactive.

Take `CN(CCO)S(=O)(=O)C(F)(F)C(F)(F)C(F)(F)C(F)(F)C(F)(F)C(F)(F)C(F)(F)C(F)(F)F`: the outcome was inactive.

Turning to `O=C(O)CCC(F)(F)C(F)(F)C(F)(F)C(F)(F)C(F)(F)F`, the outcome was inactive.

Consider `CCCCCCCCCCCCCCCCCC[N+](C)(C)Cc1ccccc1`, for which the AC50 is 2.09 µM (active).

Take `O=C(CC(=O)C(F)(F)C(F)(F)C(F)(F)F)c1cccs1`: the half-maximal activity concentration (AC50) is 8.37 µM (active) and 7.86 µM (active).

As for `OCC(F)(F)C(F)(F)C(F)(F)C(F)(F)C(F)(F)C(F)(F)C(F)(F)C(F)(F)C(F)(F)C(F)(F)C(F)(F)F`, the result was inactive.

`OCCN1CN(CCO)CN(CCO)C1`: the outcome was inactive.

For `C=CC(=O)OCCC(F)(F)C(F)(F)C(F)(F)C(F)(F)C(F)(F)C(F)(F)C(F)(F)C(F)(F)F`, the result was inactive.

`CC[N+](CC)(CC)Cc1ccccc1`: the result was inactive.

In the case of `O=C(O)C(F)(F)OC(F)(F)C(F)(F)OC(F)(F)C(F)(F)OC(F)(F)C(F)(F)C(F)(F)C(F)(F)F`, the AC50 was 6.08 µM (active) and 4.89 µM (active).

Take `Cc1ccc(N=Nc2c(O)ccc3ccccc23)c(C)c1`: the result was inactive.

Take `Clc1ccc(Nc2nnc(Cc3ccncc3)c3ccccc23)cc1`: the result was inactive.

(Values after PubChem BioAssay (EPA / NIEHS).)
